# Measurements published in PubChem BioAssay.
# For some of these results: Entries with a potency or affinity are not part of this list. Calls of active or inactive are those of the source.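 Rule for the calls, unless noted: active = fluorescence ratio normalized to control raised more than 50% in primary screen plus both repeat runs; inactive = the rest.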
# Columns and labels:
# [1] = system: TRPC4 beta (transient receptor potential cation channel C4), mouse; experiment: activators of mouse TRPC4 channel, confirmation, cell-based, Fluo4 calcium, HEK293 TRPC4beta/mu-opioid, duplicates, 10 µM (AID 2426); conditions: Fluo4 calcium fluorescence, at 10 µM; stronger effect = higher value;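 for activation: percent rise of integrated ratio over buffer wells lacking compound which define 0%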
# [2] = system: transient receptor potential cation channel C4 beta (TRPC4), mouse; experiment: activators of mouse TRPC4 channel, confirmation, cell-based, second round, Fluo4, HEK293 TRPC4beta/mu-opioid, 1 µM (AID 2461;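 active = primary screen active and over 50% activation in each of two duplicate runs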;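 for activation: 0% = wells without test compound as baseline of integrated fluorescence ratio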); conditions: Fluo4 calcium fluorescence, at 1 µM; stronger effect = higher value
# [3] = system: TRPC4 (transient receptor potential cation channel C4 beta), mouse; experiment: positive allosteric modulators of mouse TRPC4, confirmation, cell-based, second round, Fluo-4, HEK293 TRPC4beta/mu-opioid, 1 µM (AID 2554;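 active = primary screen hit whose fluorescence ratio, in both repeats, exceeds the weak agonist control mean by 3 SD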); conditions: DAMGO EC20, Fluo-4 calcium flux, at 1 µM; stronger effect = higher value
# [4] = system: TRPC4 beta (transient receptor potential cation channel C4), mouse; experiment: positive allosteric modulators of mouse TRPC4, confirmation, cell-based, Fluo-4, HEK293 TRPC4beta/mu-opioid (AID 2555;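 active = primary screen hit whose calcium fluorescence ratio, in both repeats, exceeds the weak agonist control mean by 3 SD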); conditions: DAMGO EC20, Fluo-4 calcium flux, at 10 µM; stronger effect = higher value
# [5] = target: Short transient receptor potential channel 4 (Mus musculus) (UniProt Q9QUQ5); experiment: inhibitors of mouse TRPC4 channel, confirmation, cell-based, Fluo4, HEK293 TRPC4beta/mu-opioid (AID 2636;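 active = calcium signal cut by more than 3 SD below the full-agonist control yet still positive, in both repeats and the earlier primary screen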); conditions: DAMGO, Fluo4 calcium flux, at 10 µM; stronger effect = higher value
# Sequence of Short transient receptor potential channel 4 (Mus musculus) (Q9QUQ5 whole entry, looked up): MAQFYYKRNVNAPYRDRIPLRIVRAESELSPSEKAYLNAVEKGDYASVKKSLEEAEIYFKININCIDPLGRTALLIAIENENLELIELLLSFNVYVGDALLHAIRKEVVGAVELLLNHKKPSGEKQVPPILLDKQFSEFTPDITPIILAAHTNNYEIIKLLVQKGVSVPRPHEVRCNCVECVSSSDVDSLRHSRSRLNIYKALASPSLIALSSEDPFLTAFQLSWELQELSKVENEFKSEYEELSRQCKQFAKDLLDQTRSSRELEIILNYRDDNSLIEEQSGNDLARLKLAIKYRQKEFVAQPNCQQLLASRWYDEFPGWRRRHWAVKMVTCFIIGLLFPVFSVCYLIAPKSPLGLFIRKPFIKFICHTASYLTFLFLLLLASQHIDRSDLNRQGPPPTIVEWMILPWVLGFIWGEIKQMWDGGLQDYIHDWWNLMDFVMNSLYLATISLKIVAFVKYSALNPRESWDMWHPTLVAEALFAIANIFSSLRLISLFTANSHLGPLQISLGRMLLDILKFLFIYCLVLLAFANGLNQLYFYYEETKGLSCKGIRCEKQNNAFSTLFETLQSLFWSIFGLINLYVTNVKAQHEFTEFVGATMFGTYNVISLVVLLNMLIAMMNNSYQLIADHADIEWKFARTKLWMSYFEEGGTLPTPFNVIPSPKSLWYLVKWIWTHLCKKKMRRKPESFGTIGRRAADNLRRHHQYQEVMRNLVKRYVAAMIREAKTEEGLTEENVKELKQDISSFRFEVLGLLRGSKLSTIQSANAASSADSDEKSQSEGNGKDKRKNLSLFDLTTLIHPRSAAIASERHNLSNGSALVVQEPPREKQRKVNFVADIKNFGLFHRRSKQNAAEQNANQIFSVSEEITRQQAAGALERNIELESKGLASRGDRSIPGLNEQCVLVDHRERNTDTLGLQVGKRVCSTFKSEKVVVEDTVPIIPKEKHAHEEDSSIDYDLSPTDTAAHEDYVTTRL
# [6] = target: Short transient receptor potential channel 4 (Mus musculus) (UniProt Q9QUQ5); experiment: inhibitors of mouse TRPC4 channel, confirmation, cell-based, second round, Fluo4, HEK293 TRPC4beta/mu-opioid, 1 µM (AID 2637;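 active = calcium signal ratio cut to more than 3 SD under the fully stimulated control mean yet still positive, in both repeats and the primary screen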); conditions: Fluo4 calcium flux, DAMGO, at 1 µM; stronger effect = higher value
# [7] = target: Short transient receptor potential channel 4 (Mus musculus) (UniProt Q9QUQ5); experiment: TRPC4 positive allosteric modulators, dose response, cell-based, HEK293 TRPC4/mu-opioid, Fluo-4 calcium, EC20 DAMGO (AID 434941;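 active = earlier screen potentiator hit that boosts the TRPC4 ion channel at some dose, with a dose response; inactive = no potentiation, no dose response, or not a prior hit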;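 note: calcium entry triggered by an EC20 dose of DAMGO at the co-expressed mu-opioid receptor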)
# [8] = target: Short transient receptor potential channel 4 (Mus musculus) (UniProt Q9QUQ5); experiment: mouse TRPC4 channel inhibitors, dose response, cell-based, HEK293 TRPC4/mu-opioid, Fluo-4 calcium (AID 434942;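 active = primary screen inhibitor hit that blocks the TRPC4 channel at some tested dose, yielding a dose curve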)
# [9] = target: Short transient receptor potential channel 6 (Mus musculus) (UniProt Q61143); experiment: inhibition of mouse TRPC6 channel, confirmation, selectivity assay for TRPC4 inhibitor project, cell-based, HEK293, membrane potential dye, duplicate (AID 434948;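 active = active in primary screen and both duplicates, each dropping signal beyond three positive-control SD with fluorescence still positive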); conditions: HEK293 TRPC6, membrane potential dye fluorescence, at 10 µM; inhibition: stronger effect = higher value, stimulated with maximal-effect acetylcholine unless noted; outcome: stimulated with maximal-effect acetylcholine unless noted
# Sequence of Short transient receptor potential channel 6 (Mus musculus) (Q61143 whole entry, looked up): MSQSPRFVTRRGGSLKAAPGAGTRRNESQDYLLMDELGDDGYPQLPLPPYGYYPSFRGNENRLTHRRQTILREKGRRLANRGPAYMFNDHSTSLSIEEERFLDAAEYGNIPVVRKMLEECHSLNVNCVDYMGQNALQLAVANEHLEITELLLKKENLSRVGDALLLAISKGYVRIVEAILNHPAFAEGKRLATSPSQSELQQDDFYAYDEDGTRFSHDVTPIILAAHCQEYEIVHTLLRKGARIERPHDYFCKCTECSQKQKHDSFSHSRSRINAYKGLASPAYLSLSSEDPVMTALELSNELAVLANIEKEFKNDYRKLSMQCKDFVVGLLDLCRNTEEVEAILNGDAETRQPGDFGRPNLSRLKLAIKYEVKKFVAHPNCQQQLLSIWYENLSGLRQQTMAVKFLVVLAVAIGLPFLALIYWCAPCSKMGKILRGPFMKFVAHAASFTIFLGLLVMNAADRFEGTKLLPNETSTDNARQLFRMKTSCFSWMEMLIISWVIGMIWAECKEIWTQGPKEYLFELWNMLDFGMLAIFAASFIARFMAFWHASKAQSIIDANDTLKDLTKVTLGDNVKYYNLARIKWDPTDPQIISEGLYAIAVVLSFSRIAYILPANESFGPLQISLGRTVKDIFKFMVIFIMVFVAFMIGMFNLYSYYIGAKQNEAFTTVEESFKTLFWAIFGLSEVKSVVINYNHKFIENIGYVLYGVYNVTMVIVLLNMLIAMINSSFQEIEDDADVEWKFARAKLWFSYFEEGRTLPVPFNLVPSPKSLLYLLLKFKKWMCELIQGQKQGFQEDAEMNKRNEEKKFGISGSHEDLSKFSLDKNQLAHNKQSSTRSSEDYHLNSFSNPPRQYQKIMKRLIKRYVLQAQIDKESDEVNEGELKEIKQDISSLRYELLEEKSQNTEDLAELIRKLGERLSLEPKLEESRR
# [10] = target: Short transient receptor potential channel 6 (Mus musculus) (UniProt Q61143); experiment: activation of mouse TRPC6 channel, confirmation, selectivity assay for TRPC4 activator project, cell-based, HEK293, membrane potential dye, duplicate (AID 434950;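 active = membrane potential signal rise above negative control mean plus 3 SD in both duplicates, also active in the earlier TRPC4 screen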;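 for activation: 0% = buffer only wells and 100% = acetylcholine maximal-effect wells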); conditions: HEK293 TRPC6, membrane potential fluorescence, at 10 µM; stronger effect = higher value
# [11] = target: Short transient receptor potential channel 6 (Mus musculus) (UniProt Q61143); experiment: TRPC6 potentiation by TRPC4 potentiator hits, confirmation, selectivity assay for TRPC4 potentiator project, HEK293 cells, membrane potential dye, duplicate (AID 434952;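 active = compound raising the membrane signal above positive-control mean plus 3 SD in both repeats, and a primary screen hit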); conditions: HEK293 TRPC6, membrane potential dye fluorescence, at 10 µM; maximal acetylcholine added after compound unless noted
# [12] = target: Short transient receptor potential channel 4 (Mus musculus) (UniProt Q9QUQ5); experiment: calcium flux activators in TRPC4/5HT1a cells, counter-screen for TRPC4 activator project, cell-based, second counter screen, HEK293 TRPC4/5HT1a, Fluo-4 (AID 434977;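 active = calcium signal rise above buffer-control mean plus 5 SD in both duplicates, and also a hit in the primary screen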;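 for activation: plate controls were assay buffer for no effect and maximal serotonin response for full effect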); conditions: Fluo-4 calcium flux, at 10 µM; stronger effect = higher value
# [13] = calcium flux inhibitors in TRPC4/5HT1a cells, confirmation, counter-screen for TRPC4 inhibitor project, cell-based, second counter screen, HEK293 TRPC4/5HT1a, Fluo-4 (AID 434978;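 active = primary screen active whose calcium signal fell more than 3 SD beyond the full-serotonin control mean in both duplicate plates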;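 note: serotonin given first at submaximal then at maximal dose after compound preincubation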); conditions: Fluo-4 calcium flux, at 10 µM; inhibition: stronger effect = higher value, serotonin added to trigger calcium flux unless noted; outcome: serotonin added to trigger calcium flux unless noted
# [14] = system: TRPC4 (mouse), co-expressed with 5HT1a in HEK293; experiment: calcium flux potentiators in TRPC4/5HT1a cells, confirmation, counter-screen for TRPC4 potentiator project, cell-based, second counter screen, HEK293 TRPC4/5HT1a, Fluo-4 (AID 434979;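 active = signal rise over 3 SD above mean of control wells given weak agonist, in both repeats and first screen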); conditions: Fluo-4 calcium flux, at 10 µM; outcome: serotonin added at its EC20 dose unless noted; potentiation: stronger effect = higher value, serotonin added at its EC20 dose unless noted
# [15] = calcium flux activation in mu-opioid HEK293 cells, confirmation, counter-screen for TRPC4 activator project, cell-based, HEK293 mu-opioid receptor line (AID 449723;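 active = hit in primary screen, with calcium signal over 5 SD above buffer well mean in both duplicates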;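 note: counter screen cells carry the mu-opioid receptor alone and lack TRPC4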); conditions: Fluo-4 calcium fluorescence, at 10 µM; stronger effect = higher value
# [16] = calcium flux enhancement in mu-opioid HEK293 cells, confirmation, counter-screen for TRPC4 allosteric potentiator project, cell-based, HEK293 mu-opioid receptor line (AID 449724;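 active = calcium signal rise more than 3 SD above the low-dose agonist control mean, in both duplicate plates and the primary screen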); conditions: Fluo-4 calcium flux, at 10 µM; compound added before EC20 DAMGO stimulus unless noted
# [17] = thallium flux activation in parental CHO cells, counter-screen for KCNQ1 potentiator project (AID 493006;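 active = duplicate-averaged activation above buffer control mean plus 5 SD of those controls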); conditions: parental CHO-K1 cells, FluxOR thallium flux, at 10 µM; stronger effect = higher value
# [18] = target: Potassium voltage-gated channel subfamily KQT member 1 (Homo sapiens) (UniProt P51787); experiment: KCNQ1 potassium channel potentiators, confirmation, FluxOR thallium flux, CHO cells, duplicates (AID 493007;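 active = potentiation averaged over duplicate wells exceeding buffer-only control mean by more than 3 SD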;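 note: cells depolarized by a potassium plus thallium sulfate stimulus after compound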); conditions: KCNQ1 cell line, FluxOR thallium flux fluorescence, at 10 µM; stronger effect = higher value, % of reference activator effect, buffer zero
# Sequence of Potassium voltage-gated channel subfamily KQT member 1 (Homo sapiens) (P51787 whole entry, looked up): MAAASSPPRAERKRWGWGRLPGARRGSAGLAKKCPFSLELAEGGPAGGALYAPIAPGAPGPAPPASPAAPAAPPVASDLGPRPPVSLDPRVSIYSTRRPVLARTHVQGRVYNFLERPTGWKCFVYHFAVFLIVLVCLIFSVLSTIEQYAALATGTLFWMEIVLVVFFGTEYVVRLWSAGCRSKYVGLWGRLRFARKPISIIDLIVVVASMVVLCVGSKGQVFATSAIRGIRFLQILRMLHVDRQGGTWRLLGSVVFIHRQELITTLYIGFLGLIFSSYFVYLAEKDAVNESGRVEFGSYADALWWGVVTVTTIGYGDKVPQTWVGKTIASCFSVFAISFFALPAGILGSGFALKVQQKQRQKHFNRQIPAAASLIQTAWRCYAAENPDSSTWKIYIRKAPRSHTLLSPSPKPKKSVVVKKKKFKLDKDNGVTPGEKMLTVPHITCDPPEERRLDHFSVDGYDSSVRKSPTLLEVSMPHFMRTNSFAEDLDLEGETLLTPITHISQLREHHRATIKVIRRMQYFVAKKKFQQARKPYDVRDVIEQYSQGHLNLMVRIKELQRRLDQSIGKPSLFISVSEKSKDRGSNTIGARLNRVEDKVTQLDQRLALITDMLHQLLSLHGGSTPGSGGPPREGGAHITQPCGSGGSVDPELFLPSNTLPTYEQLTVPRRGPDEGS
# [19] = target: Potassium voltage-gated channel subfamily KQT member 2 (Rattus norvegicus) (UniProt O88943); experiment: rat KCNQ2 channel potentiation, selectivity assay for KCNQ1 potentiator project, KCNQ2-CHO-K1 cells (AID 493009;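 active = mean duplicate potentiation above the buffer control mean plus 5 SD of buffer wells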;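 note: assay conditions were tuned for KCNQ1 rather than KCNQ2 modulators; signal is max minus min fluorescence divided by baseline after thallium stimulus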); conditions: FluxOR thallium flux fluorescence, at 10 µM; stronger effect = higher value, scaled: buffer 0, activator control 100
# Sequence of Potassium voltage-gated channel subfamily KQT member 2 (Rattus norvegicus) (O88943 whole entry, looked up): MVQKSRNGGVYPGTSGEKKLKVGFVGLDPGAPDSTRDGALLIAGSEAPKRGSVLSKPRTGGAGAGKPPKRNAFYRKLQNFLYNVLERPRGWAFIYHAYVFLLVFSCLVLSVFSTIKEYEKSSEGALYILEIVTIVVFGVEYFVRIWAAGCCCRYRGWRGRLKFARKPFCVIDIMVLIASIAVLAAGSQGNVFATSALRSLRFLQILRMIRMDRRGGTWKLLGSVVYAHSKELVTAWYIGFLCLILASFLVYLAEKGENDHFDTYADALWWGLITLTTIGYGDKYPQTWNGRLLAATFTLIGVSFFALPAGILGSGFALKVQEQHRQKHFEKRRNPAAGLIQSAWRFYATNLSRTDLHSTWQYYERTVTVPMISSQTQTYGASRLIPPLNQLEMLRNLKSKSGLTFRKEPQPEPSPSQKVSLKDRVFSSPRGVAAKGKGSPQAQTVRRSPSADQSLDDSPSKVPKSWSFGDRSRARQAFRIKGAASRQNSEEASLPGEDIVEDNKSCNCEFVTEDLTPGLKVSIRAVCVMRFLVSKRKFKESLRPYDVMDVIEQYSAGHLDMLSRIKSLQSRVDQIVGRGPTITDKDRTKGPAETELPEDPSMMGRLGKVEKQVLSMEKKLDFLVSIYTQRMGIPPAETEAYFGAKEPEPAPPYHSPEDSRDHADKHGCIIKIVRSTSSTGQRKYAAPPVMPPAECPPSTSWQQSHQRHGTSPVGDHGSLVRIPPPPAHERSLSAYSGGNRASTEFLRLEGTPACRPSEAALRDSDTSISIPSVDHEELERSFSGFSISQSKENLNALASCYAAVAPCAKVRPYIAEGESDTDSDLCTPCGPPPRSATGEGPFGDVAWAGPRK
# [20] = target: Potassium voltage-gated channel subfamily KQT member 1 (Homo sapiens) (UniProt P51787); experiment: KCNQ1 channel current potentiators, confirmation, orthogonal assay for KCNQ1 potentiator project, IonWorks patch clamp, KCNQ1-CHO cells (AID 493184;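 active = current rise at least 3 SD above the untreated control mean in each of two repeat wells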); conditions: automated patch clamp current, at 10 µM
structure (smiles),measurement,setting,value
CN(C)C1(CNC(=O)c2ccc(Cl)c(S(=O)(=O)NCc3ccco3)c2)CCCCC1,outcome,[1],inactive
same,activation,[2],71% (active)
same,outcome,[3],inactive
same,outcome,[4],inactive
same,outcome,[5],inactive
same,outcome,[6],inactive
same,outcome,[7],inactive
same,outcome,[8],inactive
same,outcome,[9],inactive
same,activation,[10],36% (active)
same,outcome,[11],inactive
same,outcome,[12],inactive
same,outcome,[13],inactive
same,outcome,[14],inactive
same,outcome,[15],inactive
same,outcome,[16],inactive
CC[C@@H](CO)NC(=O)[C@@H]1C=C2c3cccc4c3c(cn4C)C[C@H]2N(C)C1,activation,[1],107% (active)
same,activation,[2],57% (active)
same,outcome,[3],inactive
same,outcome,[4],inactive
same,outcome,[5],inactive
same,outcome,[6],inactive
same,outcome,[7],inactive
same,outcome,[8],inactive
same,outcome,[9],inactive [setting not given]
same,outcome,[10],inactive
same,outcome,[11],inactive [setting not given]
same,activation,[12],147% (active)
same,outcome,[13],inactive [setting not given]
same,outcome,[14],inactive [setting not given]
same,outcome,[15],inactive
same,outcome,[16],inactive [setting not given]
O=C1OC(c2ccc([N+](=O)[O-])cc2)=N/C1=C/N1CC2CC(C1)c1cccc(=O)n1C2 (stereo not given),activation,[1],158% (active)
same,outcome,[2],inactive
same,outcome,[3],inactive
same,outcome,[4],inactive
same,outcome,[5],inactive
same,outcome,[6],inactive
same,outcome,[7],inactive
same,outcome,[8],inactive
same,outcome,[9],inactive
same,activation,[10],254% (active)
same,outcome,[11],inactive
same,activation,[12],64.7% (active)
same,outcome,[13],inactive
same,outcome,[14],inactive
same,activation,[15],55.4% (active)
same,outcome,[16],inactive
CCOc1cc(C=C2C(=O)NC(=O)NC2=O)ccc1OS(=O)(=O)c1ccccc1,outcome,[17],inactive
same,outcome,[18],inactive
same,outcome,[19],inactive
same,outcome,[20],inactive
CCOc1cc(CNCCc2c[nH]c3ccccc23)cc(Cl)c1OC,activation,[1],129% (active)
same,outcome,[2],inactive
same,outcome,[3],inactive
same,outcome,[4],inactive
same,outcome,[5],inactive
same,outcome,[6],inactive
same,outcome,[7],inactive
same,outcome,[8],inactive
same,outcome,[9],inactive
same,outcome,[10],inactive
same,outcome,[11],inactive
same,activation,[12],65.6% (active)
same,outcome,[13],inactive
same,outcome,[14],inactive
same,outcome,[15],inactive
same,outcome,[16],inactive
N=c1c[n+](CC23CC4CC(CC(C4)C2)C3)[n-]o1,activation,[1],294% (active)
same,activation,[2],114% (active)
same,outcome,[3],inactive
same,outcome,[4],inactive
same,outcome,[5],inactive
same,outcome,[6],inactive
same,outcome,[7],inactive
same,outcome,[8],inactive
same,outcome,[9],inactive
same,activation,[10],38% (active)
same,outcome,[11],inactive
same,outcome,[12],inactive
same,outcome,[13],inactive
same,outcome,[14],inactive
same,outcome,[15],inactive
same,outcome,[16],inactive
CCOC(=O)c1cc(C)n(CCc2cnc[nH]2)c1C,activation,[1],143% (active)
same,activation,[2],89% (active)
same,outcome,[3],inactive
same,outcome,[4],inactive
same,outcome,[5],inactive
same,outcome,[6],inactive
same,outcome,[7],inactive
same,outcome,[8],inactive
same,outcome,[9],inactive
same,activation,[10],26% (active)
same,outcome,[11],inactive
same,activation,[12],76% (active)
same,outcome,[13],inactive
same,outcome,[14],inactive
same,outcome,[15],inactive
same,outcome,[16],inactive
